Source: PubChem (National Center for Advancing Translational Sciences (NCATS))
In the library only some 21% were active in any assay of this set; here they are far more common.
Shiga inhibitor: blocks Shiga toxin action in Vero cells; Vero cells, Shiga toxin protein synthesis inhibition reporter; inhibition, % at 38.7 µM; hit rate 9.2% among 290,000; AID 2315; in the data active = inhibition mostly above about 28%, no sharp cut-off; inactive = mostly below about 43%
HCV inhibitor: HCV inhibition; Huh7.5.1 HCVcc-Cre infection, luciferase reporter, 44 h; Potency, µM (series often up to 41.8 µM), hits mostly inhibitors; hit rate 3.4% among 340,000; AID 651820
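After 44 h co-culture of compound, cells and HCVcc-Cre (~0.5 moi), substrate is added for 15 min at room temperature and luciferase measured over 15 sec. Cells were seeded at 1,000/well and pre-cultured 4 h.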
CHX counter: counter-screen hit for Shiga toxin inhibitors, cycloheximide; cell reporter, cycloheximide protein synthesis inhibition counterscreen; max response, %; hit rate 12% among 300,000; in the data active = max response mostly above about 13%, no sharp cut-off; inactive = mostly below about 14%; note: read at 38.3 µM for the half of the compounds with a filed dose
Pf growth 96h: P. falciparum growth inhibition at 96 hour, primary screen for plastid delayed-death inhibitors; P. falciparum luciferase reporter growth, 96 h; Potency, µM (doses to about 28.7 µM), actives largely listed as inhibitors; hit rate 6.9% among 320,000; AID 504834
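P. falciparum expressing integrated firefly luciferase, in erythrocytes at 2% hematocrit, 0.05% parasitemia, incubated with compounds 96 h at 37 C, 5% CO2. Growth inhibition read as loss of luminescence; two-generation exposure targets delayed-death apicoplast inhibitors.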
Pf growth 48h: inhibits P. falciparum growth in the first generation, 48 h; P. falciparum luciferase growth in erythrocytes, 48 h; Potency, µM (highest dose often 28.7 µM), usual class: inhibitors; hit rate 5.9% among 310,000; AID 504832
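Erythrocytes infected with P. falciparum carrying an integrated firefly luciferase reporter (2% hematocrit, 0.1% parasitemia final) were exposed to compounds in RPMI 1640 with 0.5% Albumax at 37 C, 5% CO2. Growth inhibition was scored as reduced luminescence.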
AMA1-RON2 inh: inhibitors of Plasmodium falciparum AMA1-RON2 interaction; AlphaScreen AMA1-biotinylated RON2 peptide binding; Potency, µM (highest dose often 58.2 µM), actives largely listed as inhibitors; hit rate 0.2% among 360,000; AID 720542; note: nearly all actives have a fitted effect of over 45% in size
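AMA1 (3D7) with his tag at 25 nM final met compounds first, then biotinylated RON2 peptide at 25 nM; detection used donor plus acceptor beads, 10 µg/mL apiece, read by AlphaScreen after 30 min at room temperature.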
Of the large screens only hits and unclear results are named; the others gave an inactive call. Unless noted, calls come from the whole dose curve; as a rule, active = well fitted curve in the direction sought with a large enough effect; inconclusive = small, poorly fitted or top-dose-only effect, or another doubt; inactive = no such curve, though single readings can be large; an effect the other way counts as inactive or inconclusive.

CC(=O)c1cccc(NC(=O)CSc2nc3ccccc3c(=O)n2CCCN2CCOCC2)c1	none (no result: Shiga inhibitor, CHX counter, Pf growth 96h, Pf growth 48h)
Cc1csc(NC(=O)c2ccc(S(C)(=O)=O)cc2)n1	Shiga inhibitor 72.1, CHX counter 40.4
COC(=O)c1cc(S(=O)(=O)NCCc2sccc2C)c[nH]1	Pf growth 96h inconclusive
O=C(COc1cccc(F)c1)Nc1nc(-c2ccncc2)cs1	Pf growth 96h inconclusive, Pf growth 48h inconclusive (no result: Shiga inhibitor, CHX counter)
O=C(OCc1ccccc1)N1C=CC2CC1c1c(Cl)cccc12 (centres undefined)	none (no result: Shiga inhibitor, CHX counter, Pf growth 96h, Pf growth 48h)
Cc1nn(C)cc1/C=C/C(=O)c1ccc(O)cc1	Shiga inhibitor 39.7, CHX counter 38.0
c1ccc(COC(CN2CCCCCC2)CN2CCCCCC2)cc1	HCV inhibitor 10µM, Pf growth 48h inconclusive
CC1CCCCC1=NNC(=O)c1ccccc1 (centres undefined)	none (no result: Shiga inhibitor, HCV inhibitor, CHX counter, Pf growth 96h, Pf growth 48h)
CC(C)(C)CC(C)(C)c1ccc(OCCO)cc1	Pf growth 96h inconclusive (no result: Shiga inhibitor, HCV inhibitor, CHX counter, AMA1-RON2 inh)
Cc1ccc(S(=O)(=O)Nc2nc3ccccc3nc2NCc2ccco2)cc1	Shiga inhibitor 73.9, CHX counter 59.2 (no result: Pf growth 96h)
CCN(CC)c1ccc(/C=N/NC(=O)c2c(Cl)cnn2C)c(O)c1	Shiga inhibitor 56, HCV inhibitor 3.5µM, CHX counter 44, Pf growth 96h inconclusive, Pf growth 48h inconclusive
COC(=O)[C@@]12C[C@@H](CC(=O)NCc3cccc(C(F)(F)F)c3)C(=O)N(Cc3ccc4c(c3)OCO4)C1=CCC(C)(C)C2	none (no result: Shiga inhibitor, HCV inhibitor, CHX counter, Pf growth 96h, Pf growth 48h)
Cc1nc(N2CCCCC2)sc1C(=O)c1ccc(SCCO)c([N+](=O)[O-])c1	HCV inhibitor 1.1µM, AMA1-RON2 inh inconclusive
COCCn1c(SC(C)C(=O)Nc2ccc3c(c2)OCCO3)nc2ccccc2c1=O (centres undefined)	Pf growth 96h 13µM, Pf growth 48h inconclusive
CCCn1c2ccc(/C(C)=N\O)cc2c2cc(/C(C)=N/O)ccc21	HCV inhibitor 13µM, Pf growth 48h inconclusive
CCc1cc(=O)n2c([nH]c3ccccc32)c1C#N	Shiga inhibitor 42, CHX counter 44 (no result: Pf growth 96h)
CCn1c(Cn2nnc(-c3ccccc3)n2)nnc1SCC(=O)Nc1ccc(N(C)C)cc1	HCV inhibitor inconclusive, Pf growth 96h inconclusive, Pf growth 48h inconclusive
Cc1ccc(CN2CC(C(=O)N3CCN(c4ccccc4Cl)CC3)CC2=O)cc1 (centres undefined)	HCV inhibitor inconclusive, Pf growth 96h 12µM, Pf growth 48h 6.6µM (no result: Shiga inhibitor, CHX counter)
Cc1ccc(-c2csc(NCCn3c(-c4ccncc4)nc4cc(C(F)(F)F)ccc43)n2)cc1	none (no result: Shiga inhibitor, CHX counter, Pf growth 96h, Pf growth 48h)
CC(=O)Nc1ccc(NC(=O)CSc2nnc(-c3ccc4c(c3)OCO4)o2)cc1	none (no result: Shiga inhibitor, CHX counter, Pf growth 96h, Pf growth 48h)
c1ccc(CNCc2ccco2)cc1	Pf growth 96h inconclusive
CCOc1ccc(N(C)S(=O)(=O)c2ccc(C)c(C(=O)NCc3ccccc3OC)c2)cc1	HCV inhibitor inconclusive, Pf growth 96h 9.3µM, Pf growth 48h 12µM (no result: Shiga inhibitor, CHX counter)
C=CCNc1nc(Cl)nc(NCc2ccco2)n1	Pf growth 96h 9.3µM, Pf growth 48h inconclusive
COc1ccccc1C(=O)Oc1ccc(C(C)C)cc1	Shiga inhibitor 83.8, CHX counter 34.6 (no result: Pf growth 48h)
O=C(Nc1ccc(SC(F)F)cc1)C1=COCCO1	Shiga inhibitor 70, CHX counter 34, Pf growth 96h 1.7µM
O=C(c1noc2c1CCCC2)N1CCN(c2ccccc2)CC1	CHX counter 20.5
Cc1ccccc1C(=O)NNC(=O)c1ccoc1C	none
C#CCOCCOCCOCCNc1nc(N2CCN(C(=O)[C@H]([C@@H](C)CC)n3cc(CCCN=C(N)N)nn3)CC2)nc(N2CCN(C(=O)[C@H](CCCCN)n3cc(CC(C)O)nn3)CC2)n1 (some centres undefined)	HCV inhibitor inconclusive, Pf growth 96h inconclusive (no result: Shiga inhibitor, CHX counter)
COC(=O)C1=CN(C(C)C)C=C(C(=O)OC)C1c1cc(Br)c(OC)c(OC)c1	Pf growth 96h 7.4µM, Pf growth 48h 4.7µM
Cc1ccccc1OCC(=O)Nc1cccc(N(C)S(C)(=O)=O)c1	Shiga inhibitor active, HCV inhibitor inconclusive, CHX counter 15 (no result: Pf growth 96h)
Oc1ccc(Nc2nc(NCC3CCCO3)c3ccccc3n2)cc1 (centres undefined)	Pf growth 48h 1.7µM
O=C(NCc1ccccc1Cl)C1CCCN1C(=O)Nc1ccccc1 (centres undefined)	none
Cc1ccc(/C(O)=C2/C(=O)C(=O)N(c3ccccn3)C2c2cccc([N+](=O)[O-])c2)cc1 (centres undefined)	none
Cc1cccc(NC(=O)c2ccc3c(=O)n4c(nc3c2)CCCCC4)n1	HCV inhibitor 14.1µM (no result: Shiga inhibitor, CHX counter)
O=C(NC1CCS(=O)(=O)C1)N1CCCCC1 (centres undefined)	Pf growth 96h 4.15µM (no result: Pf growth 48h)
O=c1c2ccccc2c(C=NC2CCN(Cc3ccccc3)CC2)c(O)n1Cc1ccc2c(c1)OCO2	Pf growth 96h inconclusive, Pf growth 48h 4.7µM (no result: HCV inhibitor, AMA1-RON2 inh)
COc1ccc(N2CC(C(=O)N/N=C/c3ccccc3)CC2=O)cc1 (centres undefined)	none
CCCN[C@@H](C)C(=O)Nc1c(C)csc1C(=O)OC	none (no result: Shiga inhibitor, HCV inhibitor, CHX counter, AMA1-RON2 inh)
C=C1CC(C(=O)N/N=C/c2ccccc2)C1	Shiga inhibitor 41, CHX counter 40
COCc1c(C(=O)N2CCN(Cc3nc4ccccc4s3)CC2)oc2ccccc12	none (no result: Shiga inhibitor, CHX counter)
CC(C)C(NC(=O)c1ccc(C(C)(C)C)cc1)C(=O)Nc1ccc(N2CCOCC2)cc1 (centres undefined)	Pf growth 96h inconclusive, Pf growth 48h 13µM (no result: Shiga inhibitor, CHX counter)
CCCCC(CCc1ccccn1)C(=O)c1ccccc1 (centres undefined)	none (no result: Shiga inhibitor, CHX counter, Pf growth 96h, Pf growth 48h)
CC1C(=O)N(S(=O)(=O)c2ccc([N+](=O)[O-])cc2)[C@H]1c1ccc2ccccc2c1 (some centres undefined)	none (no result: HCV inhibitor, Pf growth 96h, Pf growth 48h, AMA1-RON2 inh)
CCOC(=O)c1ccc(NC(=O)c2ccc(NC(=O)c3ccccc3)cc2)cc1	none (no result: Pf growth 48h)
CCN(CC)c1ccc(/C=N/NC(=O)CNC(=O)C2COc3ccccc3O2)c(O)c1 (centres undefined)	HCV inhibitor 11µM, Pf growth 96h inconclusive, Pf growth 48h inconclusive
